Publication PMC7819943, “Rice protein-binding microarrays: a tool to detect cis-acting elements near promoter regions in rice”
Whole data set: some 68,000 sequences, median “fluorescence intensity (a.u.)” near 9,100, cut for the highest 2% near 16,000. The list comes from a sample in which the highest values are over-represented; it also holds similar and randomly drawn sequences.

The sequences below were run against OsWRKY34 (Oryza sativa, UniProt Q0JBA9 1-250) (assay: protein-binding microarray (RPBM); PBS, 2% BSA, 51.3 ng/ul salmon testes DNA, 50 uM zinc acetate, 200 nM TF, 25 C, 1 h; high values mean tight binding). Conditions: protein: recombinant; tags: N-terminal polyhistidine and DsRed monomer fusion (pET32a); label: CyDye5-dUTP incorporated in the synthesized complementary strand; 3' TTTTT single-stranded linker to array surface; dsDNA, one strand shown.
OsWRKY34, sequence (Q0JBA9 entry or part of it): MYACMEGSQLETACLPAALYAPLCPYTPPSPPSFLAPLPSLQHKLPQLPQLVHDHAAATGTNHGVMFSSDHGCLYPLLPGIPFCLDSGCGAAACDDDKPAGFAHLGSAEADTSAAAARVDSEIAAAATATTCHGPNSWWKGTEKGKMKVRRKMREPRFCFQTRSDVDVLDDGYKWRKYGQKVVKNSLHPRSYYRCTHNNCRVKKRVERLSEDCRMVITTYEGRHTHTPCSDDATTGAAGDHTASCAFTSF
Procedure, shortened: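 Using Ni–NTA, transcription factors fused N-terminally to polyhistidine and DsRed were purified after expression in E. coli BL21-CodonPlus. These were incubated at 200 nM with a blocked, double-stranded custom Agilent array for 1 h at 25 °C in a buffer containing 50 µM zinc acetate, and the array was washed. The binding signal is per-feature fluorescence intensity (arbitrary units) on an Axon 4000B scanner.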
“GTTGATTTTTTTTAAATATGTTTGACCGTTCGTCTTATTCCGGAGTCACCTAGTGCAG” was tested, and the binding signal was 8600 fluorescence intensity (a.u.). With “TTCTTCATTATCTCTATTTGTGGTGCTATTGGTTTATTTTCGGAGTCACCTAGTGCAG” the binding signal was 8980 fluorescence intensity (a.u.). In the case of “TACTCCGTACAAATTTTCTTCTGGATCCCACCTCTGCTCTCGGAGTCACCTAGTGCAG”, the binding signal is reported as 9050 fluorescence intensity (a.u.). “GACCAACCAAAACCTCCGATCACCTTGTCCCGTACTGAAACGGAGTCACCTAGTGCAG” was tested, and the binding signal was 11000 fluorescence intensity (a.u.). In the case of “TCAGTGGACTCGGTTCTGTTTTTTTGTCACTCCACTGGCACGGAGTCACCTAGTGCAG”, the binding signal is reported as 9610 fluorescence intensity (a.u.). With “TGGTGGCGTCTGTATTGGGTTTCTTTCTCCAAGTTATATTCGGAGTCACCTAGTGCAG” the binding signal was 9710 fluorescence intensity (a.u.). In the case of “TTTGGGTGGTGGCAGTTGACAGAAGAGAGTGAGCACACAGCGGAGTCACCTAGTGCAG”, the binding signal is reported as 8270 fluorescence intensity (a.u.). In the case of “GCGAGAGGGGACTGGGGAGGGGAGGGGCGGCGCTCGCTGGCGGAGTCACCTAGTGCAG”, the binding signal is reported as 12500 fluorescence intensity (a.u.). For “GGGGTGGTGGTGGTGGCGGCGGCAGTGTTGTTGGTCGCCGCGGAGTCACCTAGTGCAG”, the binding signal was 13500 fluorescence intensity (a.u.). With “CATGTCGTCGTCGTGGTGGTGGTGGTGGTGGTGGGGCGGGCGGAGTCACCTAGTGCAG” the binding signal was 43400 fluorescence intensity (a.u.). “TCCAGTTTTGGTCTGGGTGATGTGTCATGTTCTGATTGGCCGGAGTCACCTAGTGCAG” was tested, and the binding signal was 8180 fluorescence intensity (a.u.). “TCCCTAAATATTTGACGCCGTTGACTTTTTTAAACATGTTCGGAGTCACCTAGTGCAG” was tested, and the binding signal was 26400 fluorescence intensity (a.u.). In the case of “TACCTACTTTCTCATCTTAAGCAATCACTTCGACTTTAATCGGAGTCACCTAGTGCAG”, the binding signal is reported as 9820 fluorescence intensity (a.u.). “CTTCTTATCTCCCATATCTTAGGGTGTGTTTCGTTTTATGCGGAGTCACCTAGTGCAG” was tested, and the binding signal was 8050 fluorescence intensity (a.u.). For “CGTCGAACGTCCACTACCATCCTCTTGTTAATCCCGCAAACGGAGTCACCTAGTGCAG”, the binding signal was 8060 fluorescence intensity (a.u.). With “GTACTCCTGGTCCGCATCCACCGTCCATCCGCGTACCGCACGGAGTCACCTAGTGCAG” the binding signal was 11000 fluorescence intensity (a.u.). “GGGTTTTCCACGTTAAATCTCGTGTCTTCTGTGTTTGATCCGGAGTCACCTAGTGCAG” was tested, and the binding signal was 12000 fluorescence intensity (a.u.). “ACGTGTCACCTTCTTATTCGCTGGGTTTTTTCTGGTGGGTCGGAGTCACCTAGTGCAG” was tested, and the binding signal was 8770 fluorescence intensity (a.u.). “GCCATCCTCCGCGACGCACATCGTCCGTCCCACCACGATGCGGAGTCACCTAGTGCAG” was tested, and the binding signal was 10400 fluorescence intensity (a.u.). “GATGACGCCGTTGACTTTTTCTCACATGTTTGACCAATCGCGGAGTCACCTAGTGCAG” was tested, and the binding signal was 36900 fluorescence intensity (a.u.). For “GTTTTGCACATCCGGTTTTCTCTCTCTCTCTCTCTCCTTTCGGAGTCACCTAGTGCAG”, the binding signal was 16700 fluorescence intensity (a.u.). “TATTCGATTTTGGGTGGTGGTTGTTAAGTTGGCATTTGCACGGAGTCACCTAGTGCAG” was tested, and the binding signal was 18300 fluorescence intensity (a.u.). With “GGCGCCGCCGTCGTCCTGCTGCTTCCGCCGCCGCGTCTTCCGGAGTCACCTAGTGCAG” the binding signal was 11000 fluorescence intensity (a.u.). “GGTTGGTGACGCGTTGTTGTTTGTTCCTCAAATTTGTTCTCGGAGTCACCTAGTGCAG” was tested, and the binding signal was 16500 fluorescence intensity (a.u.). In the case of “CACACCATTTCCTTTTTCTTTAGAAAATATCACACTATCACGGAGTCACCTAGTGCAG”, the binding signal is reported as 9060 fluorescence intensity (a.u.). “CTGTTTAGATCTCCTAGCAACATTTTACACTCTCTTGCATCGGAGTCACCTAGTGCAG” was tested, and the binding signal was 8740 fluorescence intensity (a.u.). For “AGATGCCTCGTGCTAGGTTTGATTGGTTGGTTGGTTGGTACGGAGTCACCTAGTGCAG”, the binding signal was 19400 fluorescence intensity (a.u.). With “GGTTCAAATTAACTTTTCAATCTTGGCTGTGTTTGGATCCCGGAGTCACCTAGTGCAG” the binding signal was 9630 fluorescence intensity (a.u.). For “CGCCGGTTGCTTCCATATACTCTGCTCCTTTTTTTTCTATCGGAGTCACCTAGTGCAG”, the binding signal was 9240 fluorescence intensity (a.u.). For “CCACTCTCCGGCGCACCTATTTTCCATTTATATATATATGCGGAGTCACCTAGTGCAG”, the binding signal was 9670 fluorescence intensity (a.u.). “GCGGAGGAAAGGTGGGGTGGTAAAAAACGGAAAAACCGGACGGAGTCACCTAGTGCAG” was tested, and the binding signal was 8960 fluorescence intensity (a.u.). For “GCCTGGCGCGCCTCTCCTGCTCTGTTGGACCGCCGCGCCCCGGAGTCACCTAGTGCAG”, the binding signal was 12000 fluorescence intensity (a.u.). “ACTTTGATTGGGCTGGGTTCATATGAGATTAGGGGAAAAACGGAGTCACCTAGTGCAG” was tested, and the binding signal was 13500 fluorescence intensity (a.u.). “TAACTTCTCAACTTTTTCACCATCTAAACACAGTCTTCATCGGAGTCACCTAGTGCAG” was tested, and the binding signal was 8400 fluorescence intensity (a.u.). In the case of “CCGTTGACTTGGATTTGTTCCTTTTTCATTTTTTATCGTTCGGAGTCACCTAGTGCAG”, the binding signal is reported as 14700 fluorescence intensity (a.u.). With “CGATCCCACCGACTCCCGGCCACCTCTGCTTCCCCGGCGACGGAGTCACCTAGTGCAG” the binding signal was 9140 fluorescence intensity (a.u.). With “CATGGGAATTTTGGTGGGATGGGGATGGAGAATTGAGCAACGGAGTCACCTAGTGCAG” the binding signal was 8700 fluorescence intensity (a.u.). In the case of “TGTTCTTGCTACGCTGGGAGGGGAGGGGTGGCGCCGCGGCCGGAGTCACCTAGTGCAG”, the binding signal is reported as 21700 fluorescence intensity (a.u.). With “GGTTGAAGTTTTTGGCAGGGGTTAGTTTCGAAATAAGTTTCGGAGTCACCTAGTGCAG” the binding signal was 17900 fluorescence intensity (a.u.). “ATATATATATATATATATATATGTGTGTGTGTGTGTGTCCCGGAGTCACCTAGTGCAG” was tested, and the binding signal was 14500 fluorescence intensity (a.u.). For “CATGGGCTAATGTCCTTTTTTTATATATTTTTTTTGCCCTCGGAGTCACCTAGTGCAG”, the binding signal was 8990 fluorescence intensity (a.u.). With “TTTTTCTTTTCTTTTTTGCTTTTGAATTGTGGGGTTGTAACGGAGTCACCTAGTGCAG” the binding signal was 8790 fluorescence intensity (a.u.). In the case of “CCGTTTTAAAATGTTTGACACCGTTGACTTTTTAGTACATCGGAGTCACCTAGTGCAG”, the binding signal is reported as 26100 fluorescence intensity (a.u.). With “TATCGTCCGGTGCTCCTCGTCCATGTCAACAGCTACCATACGGAGTCACCTAGTGCAG” the binding signal was 9850 fluorescence intensity (a.u.). With “GGTTTTGTGATTTTGACACCCATTCAGGTTCGTTGTTTTTCGGAGTCACCTAGTGCAG” the binding signal was 11900 fluorescence intensity (a.u.). In the case of “GGTTGGTGCTGTATTGTTTGAGGGGAGGGGATTCCATTTTCGGAGTCACCTAGTGCAG”, the binding signal is reported as 47400 fluorescence intensity (a.u.). “TTTTCTTCTTTCTTTCTCTCTGTCTTGTTCAATTTTTTCTCGGAGTCACCTAGTGCAG” was tested, and the binding signal was 11800 fluorescence intensity (a.u.). For “CCTAAATGTTTGACTCCGTTGACTTTTTTAAACATGTCTGCGGAGTCACCTAGTGCAG”, the binding signal was 26100 fluorescence intensity (a.u.).
